Records with an inconclusive call do not appear. Active and inactive are the calls of the source. Calls follow the shape of the dose curve; as a rule, active = well fitted curve in the direction sought with a large enough effect; inconclusive = small, poorly fitted or top-dose-only effect, or effect the other way, or another doubt; inactive = no such curve, though single readings can be large or run the other way.
target: Alpha-galactosidase A (Homo sapiens) (UniProt P06280); test: Confirmation of Inhibitors of Human alpha-Galactosidase Using Spleen Homogenate; details: alpha-galactosidase enzyme activity; series mostly up to 56.2 µM; activity change: at the top concentration; also: 0% is about no effect
How it was run: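 AC50 values come from Hill-equation fits of normalised 4-methylumbelliferone fluorescence (365/440 nm, read after NaOH/glycine stop). Enzyme source: spleen homogenate; substrate 1 mM final; pH 5.0 citrate buffer; 40 min at 37C; compound titration 0.5 nM–58 uM.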

Chain of Alpha-galactosidase A (Homo sapiens) (P06280 32-429 limits assumed): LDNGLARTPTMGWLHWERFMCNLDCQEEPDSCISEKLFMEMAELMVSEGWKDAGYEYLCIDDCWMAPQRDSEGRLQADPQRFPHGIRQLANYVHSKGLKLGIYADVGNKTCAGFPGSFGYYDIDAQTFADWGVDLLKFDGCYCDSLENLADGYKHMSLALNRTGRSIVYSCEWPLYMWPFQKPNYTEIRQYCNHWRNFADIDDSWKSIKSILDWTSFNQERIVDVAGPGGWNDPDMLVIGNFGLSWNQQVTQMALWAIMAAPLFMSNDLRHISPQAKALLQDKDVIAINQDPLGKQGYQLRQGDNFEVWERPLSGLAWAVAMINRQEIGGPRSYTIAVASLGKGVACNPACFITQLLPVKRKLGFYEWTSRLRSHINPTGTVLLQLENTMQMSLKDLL

Activity change, inactive:
Clc1ccc(-c2ccnc(Oc3cc(Cl)ccc3Cl)n2)cc1 -1.17% [at 23.6 µM]
CN(CCO)S(=O)(=O)c1ccc2c(c1)C(=NNC(N)=O)c1cc(S(=O)(=O)N(C)CCO)ccc1-2 2.47%
Cc1ccc(C2NC(=O)c3c(sc4c3CCN(C)C4)N2)s1 (stereo unspecified) 8.42%
Cc1cc(/C=N/NC(=O)c2ccc(O)cc2)c(C)n1C1CC1 1.75%
Cc1ccc(S(=O)(=O)N2CCN(C(=O)CSc3nc4ccccc4c(=O)[nH]3)CC2)c(C)c1 1.9%
CCOC(=O)CCc1cccc2c1CCC2=O 10.5% [at 23.6 µM]
CCCCn1c(CN2CCN(c3cccc(Cl)c3)CC2)nc2c1c(=O)n(C)c(=O)n2C 0.243% [at 23.6 µM]
O=c1oc2ccc3ccccc3c2cc1-c1nc(CCCBr)cs1 -0.995%
O=C(CSc1n[nH]c(-c2ccccc2)n1)c1ccc(O)c(O)c1 -0.0554%
Cc1ccc(N/N=C2\CCS(=O)(=O)c3sccc32)cc1 1.34%
O=C1CCCC/C1=C\Nc1ccc(O)cc1 -3.18%
CNC(=S)/N=C(\Nc1ccc(C)cc1)c1ccccc1 7.36% [at 23.6 µM]
COC(=O)c1c(NC(=O)Cn2nc(C(F)F)cc2C(F)F)sc(C)c1C 4.67% [at 23.6 µM]
O=[N+]([O-])c1ccccc1Nc1ccc(O)cc1 -2.47%
Cc1ccc(-c2cc(C(=O)N/N=C/c3c(C)nn(-c4ccccc4)c3C)n[nH]2)s1 2.27%
COc1ccc(C2C(C(=O)c3ccco3)=C(O)C(=O)N2CC2CCCO2)c(OC)c1 (stereo unspecified) -1.95%
O=C(O)c1c[nH]c2ccc(S(=O)(=O)N3CCOCC3)cc12 -1.11%
NN=C1c2cc(S(=O)(=O)NCCO)ccc2-c2ccc(S(=O)(=O)NCCO)cc21 4.61%
Cc1cccc2cc3c(NC(=O)c4ccccn4)nn(C)c3nc12 4.42% [at 23.6 µM]
Cc1cc(C)c(C(=O)Cn2cnc3cc([N+](=O)[O-])ccc3c2=O)cc1C 11.1% [at 23.6 µM]
CC1S/C(=N\N=C\c2cccc([N+](=O)[O-])c2)N(C(C)(C)C)C1=O (stereo unspecified) 0.894% [at 23.6 µM]
CCc1sc(-c2cc3ccc(O)cc3oc2=O)nc1-c1ccccc1 3.17%
N#Cc1c(Cl)cccc1N1CCC(C(N)=O)CC1 0.0336%
C[C@@H](NC(=O)c1nc[nH]c1C(=O)N[C@@H](Cc1ccccc1)C(=O)OC(C)(C)C)c1ccccc1 1.74%
OC[C@H]1NC[C@H](O)[C@@H](O)[C@H]1O -7.1% [at 287 µM]
O=S(=O)(c1ccc(-c2ccccc2)cc1)N1CCOCC1 11.5%
CCC1C(=O)NCCN1Cc1nc(-c2ccc(C)s2)oc1C (stereo unspecified) 6.37%
N=c1sccn1CC(=O)Nc1cc(S(=O)(=O)N2CCCC2)ccc1Cl 4.76%
OC[C@H]1NC[C@@H](O)[C@@H](O)[C@@H]1O -8.03%
CC1=CC(=C2C=CC(=O)C=C2)C=C(C)N1C -1.91% [at 23.6 µM]
CC1CCc2nc(-c3cc4ccc(O)cc4oc3=O)sc2C1 (stereo unspecified) 26.2%
NC(=S)NN=C1c2cc(S(=O)(=O)N3CCOCC3)ccc2-c2ccc(S(=O)(=O)N3CCOCC3)cc21 5.73%
C=CCCCCCCCCCCCc1ccco1 -17.2% [at 287 µM]
C/C=C1\COC(C(=O)NCCN2CCOCC2)(C(F)(F)F)C=C1C=C1CCCCC1 (stereo unspecified) -3.09%
Cc1ccc(S(=O)(=O)N2CCOCC2)cc1 -2.3%
CC1CCc2c(nc3ncnn3c2N2CCN(c3ccccc3F)CC2)C1 (stereo unspecified) 1.27% [at 23.6 µM]

— PubChem BioAssay AID2108 (National Center for Advancing Translational Sciences (NCATS), 2009)
